Experimental data: the supplement of paper PMC11732987, “Enantioselective OTUD7B fragment discovery through chemoproteomics screening and high-throughput optimisation” (Communications Chemistry, 2025)

Experiments:
Assay in all cases: log2 ratio of Biotin-Ahx-Ub-VS probe labelling (fragment/DMSO); higher = less target engagement (more negative = stronger competition), active = hit call of the paper (q ≤ 0.05, log2 ratio ≤ -1)
Conditions in all cases: compound concentration: 200 uM; treatment time: 3 h
USP19 = target: T1, USP19 (UniProt O94966)
T1 sequence (whole entry): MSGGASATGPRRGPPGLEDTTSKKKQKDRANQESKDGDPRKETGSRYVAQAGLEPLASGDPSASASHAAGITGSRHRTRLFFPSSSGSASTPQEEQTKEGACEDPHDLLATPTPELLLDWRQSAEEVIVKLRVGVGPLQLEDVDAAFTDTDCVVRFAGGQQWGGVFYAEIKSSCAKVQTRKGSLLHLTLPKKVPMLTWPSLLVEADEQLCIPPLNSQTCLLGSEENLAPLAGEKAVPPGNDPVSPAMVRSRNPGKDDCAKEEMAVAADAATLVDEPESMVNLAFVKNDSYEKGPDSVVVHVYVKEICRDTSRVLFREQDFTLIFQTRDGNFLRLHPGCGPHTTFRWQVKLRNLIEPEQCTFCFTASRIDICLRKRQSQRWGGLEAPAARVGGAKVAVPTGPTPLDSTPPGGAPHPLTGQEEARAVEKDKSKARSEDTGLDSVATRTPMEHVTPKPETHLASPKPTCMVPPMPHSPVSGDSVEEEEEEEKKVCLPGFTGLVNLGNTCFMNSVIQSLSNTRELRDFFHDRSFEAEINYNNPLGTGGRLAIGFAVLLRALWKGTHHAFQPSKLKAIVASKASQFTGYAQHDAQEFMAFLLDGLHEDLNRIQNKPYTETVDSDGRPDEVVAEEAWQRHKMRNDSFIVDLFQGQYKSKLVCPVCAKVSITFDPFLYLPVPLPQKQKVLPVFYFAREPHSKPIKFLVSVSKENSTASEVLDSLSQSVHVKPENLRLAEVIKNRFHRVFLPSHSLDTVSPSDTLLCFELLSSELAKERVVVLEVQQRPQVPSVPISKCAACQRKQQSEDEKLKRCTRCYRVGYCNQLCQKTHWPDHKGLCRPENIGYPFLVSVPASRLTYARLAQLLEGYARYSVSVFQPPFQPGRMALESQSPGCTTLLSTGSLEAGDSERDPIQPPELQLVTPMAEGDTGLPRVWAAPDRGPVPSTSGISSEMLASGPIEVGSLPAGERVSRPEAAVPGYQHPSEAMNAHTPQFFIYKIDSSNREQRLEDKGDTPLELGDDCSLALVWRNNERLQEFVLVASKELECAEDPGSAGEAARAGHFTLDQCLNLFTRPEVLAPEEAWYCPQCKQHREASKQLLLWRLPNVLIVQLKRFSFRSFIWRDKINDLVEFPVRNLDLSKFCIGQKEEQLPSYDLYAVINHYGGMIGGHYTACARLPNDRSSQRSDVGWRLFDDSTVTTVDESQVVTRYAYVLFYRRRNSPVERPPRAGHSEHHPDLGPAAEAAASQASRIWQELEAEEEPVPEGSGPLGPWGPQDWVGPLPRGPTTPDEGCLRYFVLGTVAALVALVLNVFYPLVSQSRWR
Method in brief: (§1)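 Fragment (200 µM) or vehicle was incubated for 3 h with triplicate HEK293T lysate samples of 495 µg, which were then treated with Biotin-Ahx-Ub-VS at 0.5 µM final for 1 h. Labelled DUBs were enriched on NeutrAvidin, digested with LysC and trypsin, and analysed by diaPASEF LC-MS/MS. Values are average log2 fragment/vehicle ratios from an unpaired t-test on global-median-normalised Spectronaut label-free quantities, using proteins with ≥2 unique peptides.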

USP22 = target: T2, USP22 (UniProt Q9UPT9)
T2 sequence (whole entry): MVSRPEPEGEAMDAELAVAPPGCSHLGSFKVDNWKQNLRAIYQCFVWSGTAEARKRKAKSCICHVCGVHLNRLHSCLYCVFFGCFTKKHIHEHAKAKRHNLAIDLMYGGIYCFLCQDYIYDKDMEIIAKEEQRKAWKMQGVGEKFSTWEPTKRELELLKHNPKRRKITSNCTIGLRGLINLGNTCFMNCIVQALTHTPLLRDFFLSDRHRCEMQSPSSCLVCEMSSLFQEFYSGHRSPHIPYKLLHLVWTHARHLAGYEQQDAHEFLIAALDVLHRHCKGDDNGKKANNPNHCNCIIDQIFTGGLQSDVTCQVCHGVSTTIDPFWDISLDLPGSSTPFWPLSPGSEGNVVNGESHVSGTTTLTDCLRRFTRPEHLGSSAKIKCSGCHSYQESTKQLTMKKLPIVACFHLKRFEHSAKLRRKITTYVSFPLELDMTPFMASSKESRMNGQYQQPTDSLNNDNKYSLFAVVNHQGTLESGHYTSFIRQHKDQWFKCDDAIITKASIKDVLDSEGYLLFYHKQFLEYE
Method in brief: as §1

USP24 = USP24 (UniProt Q9UPU5)
Method in brief: as §1

USP25 = target: T3, USP25 (UniProt Q9UHP3)
T3 sequence (whole entry): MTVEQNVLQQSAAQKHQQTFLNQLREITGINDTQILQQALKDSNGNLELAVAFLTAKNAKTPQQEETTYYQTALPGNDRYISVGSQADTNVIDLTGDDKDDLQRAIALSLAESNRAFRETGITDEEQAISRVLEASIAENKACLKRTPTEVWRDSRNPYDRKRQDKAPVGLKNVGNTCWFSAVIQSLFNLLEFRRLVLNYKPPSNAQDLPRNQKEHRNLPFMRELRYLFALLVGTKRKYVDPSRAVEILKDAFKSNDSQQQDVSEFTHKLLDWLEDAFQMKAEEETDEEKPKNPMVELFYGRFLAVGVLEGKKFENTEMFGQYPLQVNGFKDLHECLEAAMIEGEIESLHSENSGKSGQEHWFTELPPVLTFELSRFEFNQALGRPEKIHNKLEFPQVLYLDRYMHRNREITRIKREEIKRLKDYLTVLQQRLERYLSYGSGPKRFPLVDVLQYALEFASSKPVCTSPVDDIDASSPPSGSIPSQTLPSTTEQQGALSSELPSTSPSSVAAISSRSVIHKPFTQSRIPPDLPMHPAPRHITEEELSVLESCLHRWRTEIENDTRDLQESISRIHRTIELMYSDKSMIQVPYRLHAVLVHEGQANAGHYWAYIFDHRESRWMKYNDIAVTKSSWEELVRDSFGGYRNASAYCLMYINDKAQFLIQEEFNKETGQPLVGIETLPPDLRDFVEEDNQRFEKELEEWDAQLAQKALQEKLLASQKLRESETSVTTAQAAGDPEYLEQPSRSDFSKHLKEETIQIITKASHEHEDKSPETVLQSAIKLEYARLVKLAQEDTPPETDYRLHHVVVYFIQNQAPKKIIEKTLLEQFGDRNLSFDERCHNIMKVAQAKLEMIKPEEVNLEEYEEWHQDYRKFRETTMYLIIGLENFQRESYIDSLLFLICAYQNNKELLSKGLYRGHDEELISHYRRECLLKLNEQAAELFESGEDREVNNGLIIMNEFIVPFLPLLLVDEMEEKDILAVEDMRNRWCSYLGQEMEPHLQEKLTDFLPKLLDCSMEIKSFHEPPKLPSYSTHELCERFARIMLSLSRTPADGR
Method in brief: as §1

USP28 = target: T4, USP28 (UniProt Q96RU2)
T4 sequence (whole entry): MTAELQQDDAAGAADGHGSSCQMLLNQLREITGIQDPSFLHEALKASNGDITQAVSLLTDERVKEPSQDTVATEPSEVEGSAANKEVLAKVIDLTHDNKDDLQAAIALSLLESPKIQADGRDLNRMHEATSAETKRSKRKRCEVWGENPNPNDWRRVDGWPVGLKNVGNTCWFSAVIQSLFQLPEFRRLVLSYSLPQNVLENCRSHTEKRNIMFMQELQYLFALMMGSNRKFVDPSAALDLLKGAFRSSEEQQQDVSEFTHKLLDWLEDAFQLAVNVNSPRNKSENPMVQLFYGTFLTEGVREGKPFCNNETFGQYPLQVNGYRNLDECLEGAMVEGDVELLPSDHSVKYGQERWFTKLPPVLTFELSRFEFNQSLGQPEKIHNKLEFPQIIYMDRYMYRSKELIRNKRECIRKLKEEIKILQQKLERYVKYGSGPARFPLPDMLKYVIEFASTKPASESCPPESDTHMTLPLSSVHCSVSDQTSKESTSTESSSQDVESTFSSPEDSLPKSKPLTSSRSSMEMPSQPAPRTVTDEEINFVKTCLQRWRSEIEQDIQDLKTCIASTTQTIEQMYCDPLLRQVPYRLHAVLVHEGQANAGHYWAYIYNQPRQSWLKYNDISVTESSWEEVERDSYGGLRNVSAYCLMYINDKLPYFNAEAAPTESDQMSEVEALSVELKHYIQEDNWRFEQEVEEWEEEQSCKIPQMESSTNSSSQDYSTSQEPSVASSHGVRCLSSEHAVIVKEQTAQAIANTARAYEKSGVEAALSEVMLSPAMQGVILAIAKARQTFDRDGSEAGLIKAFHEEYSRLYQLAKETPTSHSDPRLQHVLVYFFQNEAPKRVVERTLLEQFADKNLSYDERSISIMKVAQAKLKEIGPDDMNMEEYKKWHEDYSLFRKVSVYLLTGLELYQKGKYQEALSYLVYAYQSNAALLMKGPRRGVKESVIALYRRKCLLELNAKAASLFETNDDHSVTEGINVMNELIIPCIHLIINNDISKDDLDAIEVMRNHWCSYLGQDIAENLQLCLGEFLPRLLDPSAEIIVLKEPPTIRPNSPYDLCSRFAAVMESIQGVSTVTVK
Method in brief: as §1

Measured: log2 ratio of Biotin-Ahx-Ub-VS probe labelling

USP24, sequence (Q9UPU5 whole entry): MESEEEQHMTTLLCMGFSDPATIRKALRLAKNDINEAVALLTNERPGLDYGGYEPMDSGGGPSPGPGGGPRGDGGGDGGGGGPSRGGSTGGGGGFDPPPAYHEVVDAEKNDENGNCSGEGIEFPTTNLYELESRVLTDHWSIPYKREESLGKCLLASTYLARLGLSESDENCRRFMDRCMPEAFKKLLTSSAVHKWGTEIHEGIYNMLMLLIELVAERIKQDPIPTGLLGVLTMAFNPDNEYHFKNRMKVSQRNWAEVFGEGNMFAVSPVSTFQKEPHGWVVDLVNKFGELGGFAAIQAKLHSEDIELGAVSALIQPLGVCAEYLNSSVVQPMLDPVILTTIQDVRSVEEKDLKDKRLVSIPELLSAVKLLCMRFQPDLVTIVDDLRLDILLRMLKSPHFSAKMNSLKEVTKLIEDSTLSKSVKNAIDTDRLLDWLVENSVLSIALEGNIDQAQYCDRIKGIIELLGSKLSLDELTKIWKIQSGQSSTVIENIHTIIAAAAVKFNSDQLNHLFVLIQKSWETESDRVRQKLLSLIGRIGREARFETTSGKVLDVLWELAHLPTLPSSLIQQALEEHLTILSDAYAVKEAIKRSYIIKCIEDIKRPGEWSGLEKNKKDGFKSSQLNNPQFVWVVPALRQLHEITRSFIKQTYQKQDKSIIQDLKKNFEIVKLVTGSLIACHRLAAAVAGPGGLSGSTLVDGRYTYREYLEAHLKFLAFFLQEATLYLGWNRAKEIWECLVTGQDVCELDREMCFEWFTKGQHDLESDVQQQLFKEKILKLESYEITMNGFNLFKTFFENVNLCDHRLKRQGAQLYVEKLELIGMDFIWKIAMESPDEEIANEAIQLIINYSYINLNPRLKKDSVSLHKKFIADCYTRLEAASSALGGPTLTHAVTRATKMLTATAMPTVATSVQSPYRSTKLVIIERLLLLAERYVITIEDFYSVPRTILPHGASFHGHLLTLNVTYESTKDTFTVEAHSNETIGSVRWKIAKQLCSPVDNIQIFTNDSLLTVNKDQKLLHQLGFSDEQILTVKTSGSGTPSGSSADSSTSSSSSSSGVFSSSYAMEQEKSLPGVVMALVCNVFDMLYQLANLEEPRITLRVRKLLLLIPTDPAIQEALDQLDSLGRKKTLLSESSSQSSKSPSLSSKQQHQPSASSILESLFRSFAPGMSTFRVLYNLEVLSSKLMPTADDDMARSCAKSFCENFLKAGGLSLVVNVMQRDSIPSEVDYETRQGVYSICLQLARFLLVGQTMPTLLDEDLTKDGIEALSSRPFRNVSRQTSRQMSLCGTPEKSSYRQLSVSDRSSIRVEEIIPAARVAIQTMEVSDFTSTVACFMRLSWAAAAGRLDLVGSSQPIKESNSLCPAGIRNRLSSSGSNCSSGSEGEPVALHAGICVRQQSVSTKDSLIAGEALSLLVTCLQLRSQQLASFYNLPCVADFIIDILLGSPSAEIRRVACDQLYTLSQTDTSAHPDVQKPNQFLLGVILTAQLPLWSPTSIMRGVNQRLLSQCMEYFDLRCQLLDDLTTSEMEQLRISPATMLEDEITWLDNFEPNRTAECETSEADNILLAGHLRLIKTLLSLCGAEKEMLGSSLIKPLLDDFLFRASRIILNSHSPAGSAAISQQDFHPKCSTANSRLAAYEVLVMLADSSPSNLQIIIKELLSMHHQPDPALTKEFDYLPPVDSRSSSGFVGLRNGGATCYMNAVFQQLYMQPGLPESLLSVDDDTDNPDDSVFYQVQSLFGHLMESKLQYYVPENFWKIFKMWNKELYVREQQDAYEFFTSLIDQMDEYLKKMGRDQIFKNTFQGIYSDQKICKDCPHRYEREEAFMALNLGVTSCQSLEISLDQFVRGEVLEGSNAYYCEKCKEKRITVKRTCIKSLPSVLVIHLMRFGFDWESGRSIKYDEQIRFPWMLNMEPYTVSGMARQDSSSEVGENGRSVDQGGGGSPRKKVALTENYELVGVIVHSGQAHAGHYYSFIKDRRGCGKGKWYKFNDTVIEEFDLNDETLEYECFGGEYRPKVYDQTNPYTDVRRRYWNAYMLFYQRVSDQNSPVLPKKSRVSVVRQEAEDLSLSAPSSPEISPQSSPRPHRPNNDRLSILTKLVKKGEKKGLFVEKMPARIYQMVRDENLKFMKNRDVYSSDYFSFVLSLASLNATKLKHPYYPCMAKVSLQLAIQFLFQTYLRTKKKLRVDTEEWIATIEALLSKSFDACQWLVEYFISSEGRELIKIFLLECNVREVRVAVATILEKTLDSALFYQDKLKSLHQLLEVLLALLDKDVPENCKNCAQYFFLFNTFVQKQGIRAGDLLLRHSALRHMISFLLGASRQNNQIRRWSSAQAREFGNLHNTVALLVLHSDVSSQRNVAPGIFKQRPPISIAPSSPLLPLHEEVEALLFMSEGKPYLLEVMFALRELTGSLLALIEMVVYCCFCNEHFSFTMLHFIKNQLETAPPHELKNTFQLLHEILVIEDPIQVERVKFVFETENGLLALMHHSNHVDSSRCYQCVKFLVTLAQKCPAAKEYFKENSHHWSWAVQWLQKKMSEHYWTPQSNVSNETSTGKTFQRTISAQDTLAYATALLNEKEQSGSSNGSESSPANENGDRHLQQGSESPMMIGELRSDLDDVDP

O=C(CCl)NC1CCN(C(=O)C2CCCCC2)CC1
inactive: USP19 0.0532 | USP22 0.324 | USP24 -0.169 | USP25 -0.158 | USP28 -0.257
